Laboratory results: paper PMC7862700, “An all-to-all approach to the identification of sequence-specific readers for epigenetic DNA modifications on cytosine”

How the values were obtained:
Experiment in all cases: DAPPL (digital affinity profiling via proximity ligation, sequencing); 10 mM Tris-HCl pH 7.5, 50 mM NaCl, 1 mM DTT, 4% glycerol, room temperature, 30 min; GST-TFs on glutathione beads, 16-mer random dsDNA library, 0.1% formaldehyde crosslink after washing; high values mean tight binding
FLI1 = molecular target: T1, FLI1 (Homo sapiens, UniProt Q01543 1-452); details: protein: recombinant; tags: N-terminal GST; dsDNA, one strand shown
T1 sequence: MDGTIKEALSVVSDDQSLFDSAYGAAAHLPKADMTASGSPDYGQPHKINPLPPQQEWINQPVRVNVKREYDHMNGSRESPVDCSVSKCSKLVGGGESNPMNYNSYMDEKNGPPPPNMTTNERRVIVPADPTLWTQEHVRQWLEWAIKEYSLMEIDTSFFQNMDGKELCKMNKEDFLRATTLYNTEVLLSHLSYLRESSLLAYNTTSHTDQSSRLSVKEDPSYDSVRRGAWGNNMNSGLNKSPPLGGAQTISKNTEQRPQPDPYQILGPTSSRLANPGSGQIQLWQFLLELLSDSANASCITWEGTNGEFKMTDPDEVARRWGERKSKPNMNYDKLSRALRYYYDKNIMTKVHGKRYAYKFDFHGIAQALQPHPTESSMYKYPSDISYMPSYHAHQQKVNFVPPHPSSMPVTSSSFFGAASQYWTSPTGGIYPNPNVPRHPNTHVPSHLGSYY
Procedure, shortened: (§1)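 Sequencing on an Illumina NextSeq500 followed washing, crosslinking with 0.1% formaldehyde, proximity ligation (BsaI/T4 ligase, 1 h, 37 °C) and PCR amplification of pools that had been incubated for 30 min at room temperature with 200 nmole of a random double-stranded 16-mer DNA library in Tris/NaCl/DTT/glycerol buffer. Each pool held DNA-barcoded human transcription factors, expressed in yeast as GST fusions and captured on glutathione beads, plus a tag-only sample. Binding signal is a hexamer's read frequency for a factor divided by its frequency in the tag-only sample.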

ELK1 = molecular target: T2, ELK1 (Homo sapiens, UniProt P19419 1-428); details: protein: recombinant; tags: N-terminal GST; dsDNA, one strand shown
T2 sequence: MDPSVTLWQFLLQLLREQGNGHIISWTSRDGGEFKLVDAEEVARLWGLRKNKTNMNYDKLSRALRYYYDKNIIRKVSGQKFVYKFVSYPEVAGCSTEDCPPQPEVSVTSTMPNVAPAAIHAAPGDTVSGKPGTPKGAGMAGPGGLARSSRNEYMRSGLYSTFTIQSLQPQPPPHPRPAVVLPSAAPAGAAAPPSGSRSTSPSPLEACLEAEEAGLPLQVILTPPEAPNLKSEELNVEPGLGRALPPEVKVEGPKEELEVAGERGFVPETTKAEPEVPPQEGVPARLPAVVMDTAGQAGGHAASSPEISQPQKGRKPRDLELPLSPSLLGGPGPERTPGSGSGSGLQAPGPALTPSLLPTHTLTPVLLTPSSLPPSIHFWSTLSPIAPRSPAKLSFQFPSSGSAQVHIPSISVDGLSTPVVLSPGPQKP
Procedure, shortened: as §1

GABPA = molecular target: T3, GABPA (Homo sapiens, UniProt Q06546 1-454); details: protein: recombinant; tags: N-terminal GST; dsDNA, one strand shown
T3 sequence: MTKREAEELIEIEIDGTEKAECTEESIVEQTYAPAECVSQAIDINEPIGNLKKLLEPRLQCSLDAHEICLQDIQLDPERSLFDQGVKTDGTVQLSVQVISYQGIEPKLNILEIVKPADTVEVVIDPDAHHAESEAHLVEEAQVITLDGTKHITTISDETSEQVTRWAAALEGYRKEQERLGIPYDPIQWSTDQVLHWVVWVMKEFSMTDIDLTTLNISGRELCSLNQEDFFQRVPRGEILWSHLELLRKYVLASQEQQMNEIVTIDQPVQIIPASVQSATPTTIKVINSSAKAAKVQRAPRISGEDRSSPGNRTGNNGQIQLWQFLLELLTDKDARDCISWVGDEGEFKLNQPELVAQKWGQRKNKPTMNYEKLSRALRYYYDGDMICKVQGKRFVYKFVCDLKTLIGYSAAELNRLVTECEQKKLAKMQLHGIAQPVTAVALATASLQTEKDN
Procedure, shortened: as §1

ERG = molecular target: T4, ERG (Homo sapiens, UniProt P11308 1-479); details: protein: recombinant; tags: N-terminal GST; dsDNA, one strand shown
T4 sequence: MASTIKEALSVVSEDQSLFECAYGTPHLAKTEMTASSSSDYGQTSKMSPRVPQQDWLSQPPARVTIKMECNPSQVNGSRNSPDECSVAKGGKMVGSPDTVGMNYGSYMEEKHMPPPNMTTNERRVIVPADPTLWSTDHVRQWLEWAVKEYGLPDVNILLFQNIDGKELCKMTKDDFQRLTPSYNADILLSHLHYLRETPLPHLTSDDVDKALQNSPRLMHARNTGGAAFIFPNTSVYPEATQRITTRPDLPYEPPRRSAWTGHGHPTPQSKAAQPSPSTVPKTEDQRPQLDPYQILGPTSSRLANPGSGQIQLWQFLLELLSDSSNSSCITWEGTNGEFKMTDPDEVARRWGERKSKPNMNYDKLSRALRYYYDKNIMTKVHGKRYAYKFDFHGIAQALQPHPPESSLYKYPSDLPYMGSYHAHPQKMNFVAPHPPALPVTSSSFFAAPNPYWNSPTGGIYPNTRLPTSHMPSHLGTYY
Procedure, shortened: as §1

ELF1 = ELF1 (Homo sapiens, UniProt P32519 1-619); details: protein: recombinant; tags: N-terminal GST; dsDNA, one strand shown
Procedure, shortened: as §1

EHF = molecular target: T5, EHF (Homo sapiens, UniProt Q9NZC4 1-300); details: protein: recombinant; tags: N-terminal GST; dsDNA, one strand shown
T5 sequence: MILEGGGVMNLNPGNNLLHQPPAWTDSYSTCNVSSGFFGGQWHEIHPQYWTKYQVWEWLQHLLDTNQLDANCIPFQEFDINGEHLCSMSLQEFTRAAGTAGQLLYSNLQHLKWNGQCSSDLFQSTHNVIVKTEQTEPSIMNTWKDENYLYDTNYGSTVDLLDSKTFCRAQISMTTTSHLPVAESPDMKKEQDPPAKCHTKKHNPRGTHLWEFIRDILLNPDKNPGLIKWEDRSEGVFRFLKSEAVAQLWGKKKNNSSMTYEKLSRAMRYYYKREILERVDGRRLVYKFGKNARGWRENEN
Procedure, shortened: as §1

SPI1 = SPI1 (Homo sapiens, UniProt P17947 1-270); details: protein: recombinant; tags: N-terminal GST; dsDNA, one strand shown
Procedure, shortened: as §1

SPIB = SPIB (Homo sapiens, UniProt Q01892 1-262); details: protein: recombinant; tags: N-terminal GST; dsDNA, one strand shown
Procedure, shortened: as §1

ELK3 = molecular target: T6, ELK3 (Homo sapiens, UniProt P41970 1-407); details: protein: recombinant; tags: N-terminal GST; dsDNA, one strand shown
T6 sequence: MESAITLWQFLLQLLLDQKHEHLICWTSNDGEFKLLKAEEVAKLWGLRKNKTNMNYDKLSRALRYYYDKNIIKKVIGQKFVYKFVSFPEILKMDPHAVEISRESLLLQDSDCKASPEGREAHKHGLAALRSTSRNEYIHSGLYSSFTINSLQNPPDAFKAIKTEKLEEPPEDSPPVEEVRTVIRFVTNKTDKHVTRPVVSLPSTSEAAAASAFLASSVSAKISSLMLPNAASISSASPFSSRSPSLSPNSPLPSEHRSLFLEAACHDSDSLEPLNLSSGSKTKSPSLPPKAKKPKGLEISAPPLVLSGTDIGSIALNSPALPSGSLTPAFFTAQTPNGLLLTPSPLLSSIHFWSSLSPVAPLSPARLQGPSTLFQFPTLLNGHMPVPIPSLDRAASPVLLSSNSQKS
Procedure, shortened: as §1

FEV = molecular target: T7, FEV (Homo sapiens, UniProt Q99581 1-238); details: protein: recombinant; tags: N-terminal GST; dsDNA, one strand shown
T7 sequence: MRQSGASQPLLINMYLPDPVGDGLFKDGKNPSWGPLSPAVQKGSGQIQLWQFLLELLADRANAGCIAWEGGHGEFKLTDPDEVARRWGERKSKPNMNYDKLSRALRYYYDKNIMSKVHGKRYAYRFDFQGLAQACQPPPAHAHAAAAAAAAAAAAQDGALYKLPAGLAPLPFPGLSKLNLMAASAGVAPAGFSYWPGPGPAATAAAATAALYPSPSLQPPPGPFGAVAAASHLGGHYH
Procedure, shortened: as §1

ETV5 = ETV5 (Homo sapiens, UniProt P41161 1-510); details: protein: recombinant; tags: N-terminal GST; dsDNA, one strand shown
Procedure, shortened: as §1

HSF1 = HSF1 (Homo sapiens, UniProt Q00613 1-529); details: protein: recombinant; tags: N-terminal GST; chain copies: 3; dsDNA, one strand shown
Procedure, shortened: as §1

SPIC = molecular target: T8, SPIC (Homo sapiens, UniProt Q8N5J4 1-248); details: protein: recombinant; tags: N-terminal GST; dsDNA, one strand shown
T8 sequence: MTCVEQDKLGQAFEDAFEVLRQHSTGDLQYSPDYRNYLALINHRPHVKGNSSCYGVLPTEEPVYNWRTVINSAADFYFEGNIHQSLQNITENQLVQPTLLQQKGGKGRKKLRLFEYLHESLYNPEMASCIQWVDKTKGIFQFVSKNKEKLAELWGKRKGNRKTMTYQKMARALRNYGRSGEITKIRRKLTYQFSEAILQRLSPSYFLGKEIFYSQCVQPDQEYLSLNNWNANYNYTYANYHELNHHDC
Procedure, shortened: as §1

ELF4 = ELF4 (Homo sapiens, UniProt Q99607 1-663); details: protein: recombinant; tags: N-terminal GST; dsDNA, one strand shown
Procedure, shortened: as §1

ELK4 = molecular target: T9, ELK4 (Homo sapiens, UniProt P28324-2 1-405); details: protein: recombinant; tags: N-terminal GST; dsDNA, one strand shown
T9 sequence: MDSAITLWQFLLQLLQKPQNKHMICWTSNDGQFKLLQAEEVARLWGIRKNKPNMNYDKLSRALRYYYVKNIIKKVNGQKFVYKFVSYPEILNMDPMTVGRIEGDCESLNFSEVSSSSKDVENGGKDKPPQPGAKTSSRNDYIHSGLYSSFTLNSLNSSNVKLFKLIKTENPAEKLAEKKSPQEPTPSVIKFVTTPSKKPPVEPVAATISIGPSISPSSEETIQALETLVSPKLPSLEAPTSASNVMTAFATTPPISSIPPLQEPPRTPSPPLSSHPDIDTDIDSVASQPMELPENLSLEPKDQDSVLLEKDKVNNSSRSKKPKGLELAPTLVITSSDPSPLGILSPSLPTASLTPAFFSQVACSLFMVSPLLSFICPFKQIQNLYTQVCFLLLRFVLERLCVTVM
Procedure, shortened: as §1

ETV2 = molecular target: T10, ETV2 (Homo sapiens, UniProt O00321 1-342); details: protein: recombinant; tags: N-terminal GST; dsDNA, one strand shown
T10 sequence: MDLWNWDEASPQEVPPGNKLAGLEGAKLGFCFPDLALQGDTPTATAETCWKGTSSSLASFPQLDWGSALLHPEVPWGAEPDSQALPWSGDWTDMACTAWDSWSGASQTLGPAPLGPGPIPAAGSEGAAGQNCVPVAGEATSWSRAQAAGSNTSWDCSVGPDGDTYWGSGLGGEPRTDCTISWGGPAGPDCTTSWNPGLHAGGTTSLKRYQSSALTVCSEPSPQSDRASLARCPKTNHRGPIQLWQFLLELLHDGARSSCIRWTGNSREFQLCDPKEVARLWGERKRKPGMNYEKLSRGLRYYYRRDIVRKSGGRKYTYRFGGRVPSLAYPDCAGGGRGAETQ
Procedure, shortened: as §1

ELF3 = molecular target: T11, ELF3 (Homo sapiens, UniProt P78545 1-371); details: protein: recombinant; tags: N-terminal GST; dsDNA, one strand shown
T11 sequence: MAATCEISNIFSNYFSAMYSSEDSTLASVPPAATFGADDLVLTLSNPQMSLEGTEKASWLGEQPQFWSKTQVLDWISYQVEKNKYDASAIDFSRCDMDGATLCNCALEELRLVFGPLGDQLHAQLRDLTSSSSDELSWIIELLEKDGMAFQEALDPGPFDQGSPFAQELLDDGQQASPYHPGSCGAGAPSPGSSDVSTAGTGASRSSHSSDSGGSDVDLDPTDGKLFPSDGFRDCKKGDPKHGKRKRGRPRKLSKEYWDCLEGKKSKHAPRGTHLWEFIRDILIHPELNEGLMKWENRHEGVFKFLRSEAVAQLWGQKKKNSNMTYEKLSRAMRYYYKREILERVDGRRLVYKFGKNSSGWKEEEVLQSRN
Procedure, shortened: as §1

CRX = CRX (Homo sapiens, UniProt O43186 1-299); details: protein: recombinant; tags: N-terminal GST; dsDNA, one strand shown
Procedure, shortened: as §1

ETV1 = ETV1 (Homo sapiens, UniProt P50549 1-477); details: protein: recombinant; tags: N-terminal GST; dsDNA, one strand shown
Procedure, shortened: as §1

Chain of ETV5 (P41161 whole entry): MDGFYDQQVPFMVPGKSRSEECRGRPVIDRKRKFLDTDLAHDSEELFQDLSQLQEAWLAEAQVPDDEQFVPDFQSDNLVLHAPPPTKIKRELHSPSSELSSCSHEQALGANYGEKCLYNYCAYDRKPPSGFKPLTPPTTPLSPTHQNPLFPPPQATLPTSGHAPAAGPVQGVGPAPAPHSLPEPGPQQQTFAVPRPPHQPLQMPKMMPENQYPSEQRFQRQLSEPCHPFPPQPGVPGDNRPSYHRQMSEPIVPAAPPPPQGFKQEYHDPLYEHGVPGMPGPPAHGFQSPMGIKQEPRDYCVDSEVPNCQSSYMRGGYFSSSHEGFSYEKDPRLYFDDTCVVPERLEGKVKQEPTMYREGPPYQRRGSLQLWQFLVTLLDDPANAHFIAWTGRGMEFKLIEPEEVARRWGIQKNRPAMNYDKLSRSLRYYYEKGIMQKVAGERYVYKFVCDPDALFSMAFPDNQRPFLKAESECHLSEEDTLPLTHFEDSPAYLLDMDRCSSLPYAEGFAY
Chain of CRX (O43186 whole entry): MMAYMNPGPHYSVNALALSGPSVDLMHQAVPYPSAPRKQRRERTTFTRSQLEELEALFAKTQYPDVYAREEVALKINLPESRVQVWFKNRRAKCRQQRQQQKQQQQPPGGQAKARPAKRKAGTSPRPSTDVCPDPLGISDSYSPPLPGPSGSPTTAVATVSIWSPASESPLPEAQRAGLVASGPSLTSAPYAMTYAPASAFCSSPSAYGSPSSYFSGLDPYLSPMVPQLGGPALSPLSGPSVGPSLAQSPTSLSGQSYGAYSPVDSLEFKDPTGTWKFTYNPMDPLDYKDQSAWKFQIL
Chain of ETV1 (P50549 whole entry): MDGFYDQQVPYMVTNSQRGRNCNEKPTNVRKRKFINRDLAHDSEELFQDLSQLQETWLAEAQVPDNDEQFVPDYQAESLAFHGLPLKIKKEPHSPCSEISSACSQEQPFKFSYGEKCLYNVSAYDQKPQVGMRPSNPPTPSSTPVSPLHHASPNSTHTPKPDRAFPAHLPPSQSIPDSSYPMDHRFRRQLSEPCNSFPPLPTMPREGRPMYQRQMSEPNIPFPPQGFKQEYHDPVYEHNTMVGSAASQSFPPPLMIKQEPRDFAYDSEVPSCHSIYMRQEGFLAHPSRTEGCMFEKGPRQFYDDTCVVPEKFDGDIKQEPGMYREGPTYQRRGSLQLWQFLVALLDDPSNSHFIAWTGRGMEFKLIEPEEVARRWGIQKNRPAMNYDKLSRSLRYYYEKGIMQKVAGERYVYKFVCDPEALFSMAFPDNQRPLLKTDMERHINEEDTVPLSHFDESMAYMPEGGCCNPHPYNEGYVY
Chain of ELF1 (P32519 whole entry): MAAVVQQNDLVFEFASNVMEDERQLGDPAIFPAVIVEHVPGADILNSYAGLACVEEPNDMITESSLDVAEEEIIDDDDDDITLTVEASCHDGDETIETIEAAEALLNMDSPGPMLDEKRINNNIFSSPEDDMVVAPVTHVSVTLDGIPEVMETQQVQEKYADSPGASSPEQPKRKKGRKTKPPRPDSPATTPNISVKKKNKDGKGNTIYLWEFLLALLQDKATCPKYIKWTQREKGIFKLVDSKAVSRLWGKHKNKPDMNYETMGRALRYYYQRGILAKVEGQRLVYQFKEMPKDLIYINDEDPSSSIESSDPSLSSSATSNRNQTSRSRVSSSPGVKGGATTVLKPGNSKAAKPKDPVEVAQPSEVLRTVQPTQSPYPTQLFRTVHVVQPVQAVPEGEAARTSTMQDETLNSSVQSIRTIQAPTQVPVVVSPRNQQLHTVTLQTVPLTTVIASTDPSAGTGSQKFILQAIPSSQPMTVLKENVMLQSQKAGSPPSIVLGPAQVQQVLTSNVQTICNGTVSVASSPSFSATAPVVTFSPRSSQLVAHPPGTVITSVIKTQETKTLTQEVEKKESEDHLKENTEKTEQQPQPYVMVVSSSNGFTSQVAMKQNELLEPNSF
Chain of HSF1 (Q00613 whole entry): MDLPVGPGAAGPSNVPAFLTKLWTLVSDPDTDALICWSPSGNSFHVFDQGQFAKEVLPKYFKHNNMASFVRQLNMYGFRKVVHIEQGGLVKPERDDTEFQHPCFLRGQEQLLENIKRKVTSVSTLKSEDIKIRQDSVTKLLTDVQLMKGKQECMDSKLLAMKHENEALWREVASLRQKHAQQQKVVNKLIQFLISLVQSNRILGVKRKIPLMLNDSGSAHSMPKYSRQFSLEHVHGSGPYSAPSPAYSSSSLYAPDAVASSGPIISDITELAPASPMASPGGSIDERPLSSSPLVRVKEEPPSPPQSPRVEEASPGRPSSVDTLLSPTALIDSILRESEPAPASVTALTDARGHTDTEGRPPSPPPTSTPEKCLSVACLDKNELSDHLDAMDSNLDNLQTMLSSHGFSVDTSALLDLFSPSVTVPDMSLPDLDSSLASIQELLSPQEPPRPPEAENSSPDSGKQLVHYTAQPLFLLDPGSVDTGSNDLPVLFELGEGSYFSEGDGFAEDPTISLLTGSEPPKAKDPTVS
Chain of ELF4 (Q99607 whole entry): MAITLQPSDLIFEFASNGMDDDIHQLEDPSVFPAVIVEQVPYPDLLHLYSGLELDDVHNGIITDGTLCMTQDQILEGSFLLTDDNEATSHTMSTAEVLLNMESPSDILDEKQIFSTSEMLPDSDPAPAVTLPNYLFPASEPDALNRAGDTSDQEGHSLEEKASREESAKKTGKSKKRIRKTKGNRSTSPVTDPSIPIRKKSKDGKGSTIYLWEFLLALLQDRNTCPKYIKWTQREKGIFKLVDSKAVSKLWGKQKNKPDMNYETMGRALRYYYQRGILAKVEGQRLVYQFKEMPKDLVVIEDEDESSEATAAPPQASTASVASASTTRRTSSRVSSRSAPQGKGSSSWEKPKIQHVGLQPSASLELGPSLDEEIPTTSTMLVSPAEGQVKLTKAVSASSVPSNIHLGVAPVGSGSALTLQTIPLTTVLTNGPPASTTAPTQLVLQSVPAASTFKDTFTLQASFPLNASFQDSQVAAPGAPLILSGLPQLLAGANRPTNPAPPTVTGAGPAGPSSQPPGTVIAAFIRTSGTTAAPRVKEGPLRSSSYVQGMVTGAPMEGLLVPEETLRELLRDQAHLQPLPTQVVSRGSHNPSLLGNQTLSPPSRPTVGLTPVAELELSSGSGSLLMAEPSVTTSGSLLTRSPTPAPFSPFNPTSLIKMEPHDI
Chain of SPIB (Q01892 whole entry): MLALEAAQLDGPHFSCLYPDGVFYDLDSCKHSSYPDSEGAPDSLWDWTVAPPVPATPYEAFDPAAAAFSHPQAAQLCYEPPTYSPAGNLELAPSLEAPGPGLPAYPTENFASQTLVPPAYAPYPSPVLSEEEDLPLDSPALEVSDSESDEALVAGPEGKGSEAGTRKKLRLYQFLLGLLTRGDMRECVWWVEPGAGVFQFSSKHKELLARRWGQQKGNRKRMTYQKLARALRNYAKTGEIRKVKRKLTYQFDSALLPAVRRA

ATGACA
binding signal (FLI1): 1.34 fold enrichment (6-mer frequency, TF over GST control)
binding signal (ELK1): 1.32 fold enrichment (6-mer frequency, TF over GST control)
binding signal (GABPA): 1.45 fold enrichment (6-mer frequency, TF over GST control)
binding signal (ERG): 1.32 fold enrichment (6-mer frequency, TF over GST control)
binding signal (ELF1): 1.39 fold enrichment (6-mer frequency, TF over GST control)
binding signal (EHF): 1.32 fold enrichment (6-mer frequency, TF over GST control)
binding signal (SPI1): 1.29 fold enrichment (6-mer frequency, TF over GST control)
binding signal (SPIB): 1.32 fold enrichment (6-mer frequency, TF over GST control)
binding signal (ELK3): 1.3 fold enrichment (6-mer frequency, TF over GST control)
binding signal (FEV): 1.22 fold enrichment (6-mer frequency, TF over GST control)
binding signal (ETV5): 1.29 fold enrichment (6-mer frequency, TF over GST control)
binding signal (HSF1): 1.09 fold enrichment (6-mer frequency, TF over GST control)
binding signal (SPIC): 1.14 fold enrichment (6-mer frequency, TF over GST control)
binding signal (ELF4): 1.32 fold enrichment (6-mer frequency, TF over GST control)
binding signal (ELK4): 1.19 fold enrichment (6-mer frequency, TF over GST control)
binding signal (ETV2): 1.19 fold enrichment (6-mer frequency, TF over GST control)
binding signal (ELF3): 1.33 fold enrichment (6-mer frequency, TF over GST control)
binding signal (CRX): 1.09 fold enrichment (6-mer frequency, TF over GST control)
binding signal (ETV1): 1.28 fold enrichment (6-mer frequency, TF over GST control)
